Here are results for 58 compounds from ChEMBL document CHEMBL3988442, “University of Dundee, Small-Polar-MMV Screening Library” (2021).

Among all 48,000 compounds or so, about 13,000 (27%) showed an effect of 50% or more. Some of the results follow.

The test system of the assay is Wolbachia pipientis. Description: Anti-Wolbachia Cell-Based Screen. Conditions: 5 µM. Format: functional. Also noted: scale not given: in the data most compounds retested in dose-response had high values.
As for `COC(CNC(=O)c1cc(C)on1)c1ccccc1C` (stereo not drawn), the “Percent Effect” value was determined as 2.502%.

Regarding `Cc1nnc(N2C[C@@H](OCCCn3cccn3)[C@H]3OCCC[C@H]32)s1.O=C(O)C(F)(F)F.O=C(O)C(F)(F)F`, the “Percent Effect” value turned out to be 12.15%.

With `COCCN(C)C[C@@H]1CN(C(=O)c2ccc(C)cc2)C[C@@H]1CO`, the “Percent Effect” value was determined as 166.3%.

For the compound `CCCN(C)C(=O)c1cc(S(=O)(=O)NCC)ccc1C`, the “Percent Effect” value is given as -9.376%.

Consider `N#Cc1c(F)cccc1NCCCOCC1CCOC1` (stereo not drawn), for which the “Percent Effect” value was found to be -17.11%.

Regarding `CC(C)NC(=O)c1nc(Cn2c(C(F)(F)F)nc3ccccc32)no1`, the “Percent Effect” value turned out to be 97.59%.

Take `COc1ccc(-c2nc(CN3CC(n4nc(C)cc4C)C3)no2)cc1`: the “Percent Effect” value is on record as -0.6245%.

With `Cn1ccnc1CN1CCCC(Cc2ccnc3ccncc23)CC1.O=CO` (stereo not drawn), the “Percent Effect” value was determined as 122.1%.

With `Cc1ccccc1C(C)CC(=O)N1CC[C@H](O)C1` (stereo partly drawn), the “Percent Effect” value was -9.659%.

As to `Cc1nc(CN2CCCCC2Cn2cncn2)nc2ccccc12` (stereo not drawn), the “Percent Effect” value was 1.919%.

As for `CC(C)OCCOCc1cccc(NC(=O)NCC(=O)N(C)C)c1`, the “Percent Effect” value is -22.62%.

As for `NC(=O)C1CCN(C(=O)c2cccn2Cc2cccs2)C1` (stereo not drawn), the “Percent Effect” value amounted to 92.97%.

Turning to `O=C1CCCCN1CCc1nc(-c2cccnn2)no1`, the “Percent Effect” value is 94.65%.

Regarding `CCC1CN(CC(=O)NC2(C#N)CCCC2)CCN1CCOC` (stereo not drawn), the “Percent Effect” value is 2.566%.

For the compound `Cc1nc(CN2CCCN(CCOc3cccc(C#N)c3)CC2)no1`, the “Percent Effect” value is on record as 11.38%.

For `COCCN(CC(C)C)C(=O)c1cccc(Nc2cnccn2)c1`, the “Percent Effect” value is 186.1%.

Consider `CC(C)C1CN(C(=O)c2cc(=O)[nH]c(=O)[nH]2)CCC(=O)N1CC1CC1` (stereo not drawn), for which the “Percent Effect” value is 7.498%.

With `Cc1n[nH]c(C)c1NC(=O)C1CCCN(C(=O)NCC(C)C)C1` (stereo not drawn), the “Percent Effect” value is listed as 113.5%.

For `CC(C)C(C(=O)N1CCC(N(C)c2cccnn2)CC1)n1cncn1` (stereo not drawn), the “Percent Effect” value is 6.546%.

Turning to `Cc1nc(N2CC[C@@H](NC(=O)c3cnccn3)[C@H](O)C2)c2ccsc2n1`, the “Percent Effect” value is listed as 4.294%.

In the case of `Cc1occc1C(=O)N1CCC2(CCN(C(=O)c3cccnc3)C2)CC1.O=C(O)C(F)(F)F`, the “Percent Effect” value is 124.8%.

For `Cc1cc2nc(CO[C@H]3CN(C4CCC4)C[C@H]3F)[nH]c2cc1C`, the “Percent Effect” value is -5.771%.

Regarding `CCn1nc(C)c(CCN2CC3(CCOC3)CCC2=O)c1C` (stereo not drawn), the “Percent Effect” value came to -24.96%.

For `CCCn1ncc(C(=O)NC2CCN(CC3CCCO3)CC2)c1C` (stereo not drawn), the “Percent Effect” value was 2.131%.

Turning to `COCCN(C)C(=O)c1nc2c(s1)CCCN2C(=O)C1CC1`, the “Percent Effect” value was 11.31%.

In the case of `COc1cccc2c1OCC(C(=O)N1CCC(N3CCSCC3)CC1)C2` (stereo not drawn), the “Percent Effect” value amounted to -10.16%.

As for `Cc1c(C)n(Cc2ccncc2)c2nc3c(c(N)c12)CCCCC3`, the “Percent Effect” value is 23.97%.

As for `CCOC1CC2(CCN(c3cnccn3)CC2)c2ccccc21` (stereo not drawn), the “Percent Effect” value was 15.96%.

Regarding `CN(Cc1ccsc1)C(=O)c1cccc(NS(C)(=O)=O)c1`, the “Percent Effect” value was 8.391%.

Consider `Cc1n[nH]c(C)c1C1COCCN1C(=O)Cc1cccc(F)c1` (stereo not drawn), for which the “Percent Effect” value is given as -5.544%.

As to `O=C(c1cnn2c1OCCC2)N1CCN(C(=O)C2CCCO2)CC1` (stereo not drawn), the “Percent Effect” value was found to be 101.5%.

Regarding `CCN(CCO)C(=O)c1cc(Cn2c(C)nc3ccccc32)[nH]n1`, the “Percent Effect” value stood at 148%.

Take `Cn1cccc1C(=O)N1CCC2(CCCN2c2ncccn2)CC1.O=C(O)C(F)(F)F`: the “Percent Effect” value is on record as 1.069%.

On to `CC1N(C)C(=O)COC12CCN(C(=O)CCc1ccccc1)CC2` (stereo not drawn), for which the “Percent Effect” value is given as 0.4061%.

Consider `Cc1cnn(C2CCCN(C(=O)c3ccc(N4CCCC4)nc3)C2)c1` (stereo not drawn), for which the “Percent Effect” value turned out to be 85.57%.

Regarding `O=C1CCCc2[nH]c(=O)c(C(=O)N(CC3CCCCC3)C3CC3)cc21`, the “Percent Effect” value is -8.56%.

Turning to `O=C(O)C(F)(F)F.O=C(O)C(F)(F)F.c1csc(CN2CCO[C@H]3[C@H](OCCN4CCCC4)CC[C@@H]32)n1`, the “Percent Effect” value was 6.605%.

Take `CCOc1ccccc1OCCN(C)Cc1ncnn1CC`: the “Percent Effect” value was -5.335%.

With `CS(=O)(=O)N1CCOC2(CCCN(c3cnccn3)C2)C1.O=C(O)C(F)(F)F` (stereo not drawn), the “Percent Effect” value is reported as -3.383%.

Take `N#Cc1ccccc1CNC(C(=O)N1CCOCC1)c1ccccc1` (stereo not drawn): the “Percent Effect” value is on record as -7.429%.

For `Cn1cccc1-c1cc(C(=O)N2CCCC2c2cccnc2)[nH]n1` (stereo not drawn), the “Percent Effect” value is given as -7.739%.

In the case of `N#Cc1ccc(CN2CCN(C(=O)C3CCC3)[C@@H]3CS(=O)(=O)C[C@@H]32)cc1`, the “Percent Effect” value is listed as -4.315%.

With `c1cc(CNCc2ccnc(N3CCOCC3)c2)c2c(c1)OCCO2`, the “Percent Effect” value came to -3.552%.

Take `Cc1nc(C)c(CC(=O)N2C[C@@H](C(=O)O)[C@H](c3ccncc3)C2)s1`: the “Percent Effect” value was -15.05%.

Regarding `CNC(=O)C1(C)CN(c2nc(C)cc(C)n2)CCO1` (stereo not drawn), the “Percent Effect” value is 133.8%.

For `CC(C)NC(=O)NCc1ccccc1NS(=O)(=O)c1ccccc1`, the “Percent Effect” value is 15.1%.

Take `CN1[C@@H](C(=O)NCC2CC2)C[C@@H]2CN(Cc3ccoc3)C[C@@H]21`: the “Percent Effect” value worked out at 87.47%.

On to `CN1CCC(NC(=O)[C@H]2CC[C@@H]3[C@@H](CCN3c3ncccn3)O2)CC1.O=C(O)C(F)(F)F.O=C(O)C(F)(F)F`, for which the “Percent Effect” value is listed as 7.6%.

On to `c1cnc2c(c1)nc1n2[C@@H](CNC2CCOCC2)COC1`, for which the “Percent Effect” value is recorded as -0.09884%.

As for `O=C(c1ccccc1OCC1CC1)N1CCCC1Cn1cccn1` (stereo not drawn), the “Percent Effect” value is given as 15.75%.

As for `COc1ccc(C2CCCN2C(=O)c2csc(NC(C)=O)n2)cc1` (stereo not drawn), the “Percent Effect” value stood at -0.5039%.

`COC(=O)c1cc(CN2CCN(c3ncccc3C)CC2)ccc1O`: the “Percent Effect” value is 0.3059%.

Consider `CC(=O)C(Cc1ccccc1)NC(=O)CSc1nccn1C1CC1` (stereo not drawn), for which the “Percent Effect” value was determined as 4.235%.

Turning to `CNC(=O)C(C)(C)NC(=O)c1cc(COc2cccc(C(C)=O)c2)[nH]n1`, the “Percent Effect” value is on record as 5.939%.

As to `O=S(=O)(C1CC1)N1CCC2(COCc3cnc(N4CCOCC4)nc32)C1` (stereo not drawn), the “Percent Effect” value is -0.8991%.

Take `CCc1c(C)nc(C)nc1N1CCC(NCCSc2nnnn2C)CC1`: the “Percent Effect” value is listed as 11.48%.

For the compound `O=C(Cn1ccc2ncccc2c1=O)N1CCCCC1`, the “Percent Effect” value is -19.73%.

For the compound `CC(=O)N1C[C@H]2CN(CC3CC3)C(=O)[C@H]2C1`, the “Percent Effect” value is recorded as -8.606%.
